Rango-impB inh: inhibitors of Rango-importin beta complex formation | Potency, µM (top dose mostly 92.2 µM) | 340,000 tested, 0.031% active | Q14974 | Rango CFP/YFP FRET sensor + importin beta, 45 min; calls by dose curve; further: nearly all actives have a fitted effect of over 15% in size
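FRET biosensor (snurportin 1 IBB flanked by EYFP and cerulean), 50 nM, with compound 5 min, then 0.125 microM importin beta in PBS, 1 mM DTT, 0.02% Tween-20, 0.1% BSA. CFP/YFP ratio read after 45 min at room temperature; pre-read flags interference.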
Vif-APOBEC3G blk: Vif-A3G binding inhibition. Q9HC16. HeLa A3G-eYFP + Vif (tagged APOBEC3G with the HIV-1 protein that degrades it), YFP fluorescence, overnight. Potency, µM (titrated, usually from 46.1 µM), actives largely listed as inhibitors. 410,000 tested, 0.076% active. AID 602310; further: nearly all actives have a fitted effect of over 60% in size
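Read-out is eYFP fluorescence (Ex 488/Em 500-530) from Vif-expressing HeLa A3G-eYFP cells; more signal means A3G escaped Vif-mediated degradation. Cells plated overnight, compound pinned in, incubated overnight at 37 deg C.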
Rango release inh: prevents RanGTP from dissociating the Rango-importin beta complex. Biochemical FRET Rango-importin beta, RanGTP-induced dissociation. 340,000 tested, 0.071% active. Potency, µM (doses to about 46.1 µM). AID 540253. O95149+P62826; calls by dose curve; further: nearly all actives have a fitted effect of over 45% in size
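FRET read at 45 min, room temperature: inhibitors block the CFP/YFP signal rise when RanGTP (0.6 uM Ran, 2 mM GTP, 0.2 uM RCC1) frees Rango (0.1 uM) from importin beta (0.25 uM). Pre-read after 5 min compound exposure flags interference.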
Epigenetic reg: regulators of epigenetic silencing causing reporter derepression in mouse cells. AID 1865. murine LDR cells, GFP reporter derepression, 30 h. 280,000 tested, 0.2% active. Potency, µM (doses to about 53.9 µM), actives largely listed as activators; further: nearly all actives have a fitted effect of over 60% in size
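Murine LDR cells bearing a silenced CMV-driven GFP reporter were exposed to compound for 30 h at 37 C. After PBS washes, GFP-positive cells (20-120 um objects) counted by laser-scanning microplate cytometry.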
Vif-APOBEC3F blk: Vif-A3F binding inhibition; HeLa A3F-eYFP + Vif (tagged APOBEC3F with the HIV-1 protein that degrades it), YFP fluorescence increase; Potency, µM (titrated, usually from 46.1 µM); 390,000 tested, 0.2% active; AID 602313; further: nearly all actives have a fitted effect of over 65% in size
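HeLa cells stably expressing A3F-eYFP plus Vif, plated and incubated overnight at 37 deg C, then exposed to compounds overnight at 37 deg C. Blocked degradation read as raised yellow fluorescence (Ex 488/Em 500-530).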
A number is an active result; – = inactive; ? = inconclusive; · = no result given. An excerpt weighted towards active compounds, which were near 0.42% of everything screened. Unless noted, the call rests on the fitted dose curve; in most records, active means well fitted curve in the direction sought with a large enough effect; inconclusive means small, poorly fitted or top-dose-only effect, or another doubt; inactive means no such curve, though single readings can be large; an effect the other way counts as inactive or inconclusive.

SMILES | Rango-impB inh | Vif-APOBEC3G blk | Rango release inh | Epigenetic reg | Vif-APOBEC3F blk
Nc1ccc2c(c1)Cc1cc([N+](=O)[O-])ccc1-2 | – | ? | ? | ? | 11µM
S=C(S)N1CCCC1 | – | – | – | ? | ?
ClCCN(CCCl)c1ccc(C=Cc2ccncn2)cc1 | ? | – | ? | · | 22µM
CC(C)CS(=O)(=O)C1=NN2C(=N)/C(=C\c3ccc(OC(=O)c4ccco4)cc3)C(=O)N=C2S1 | ? | – | 26µM | · | –
CC[C@@]1(O)C(=O)OCc2c1cc1n(c2=O)Cc2cc3c(O)cccc3nc2-1 | · | · | · | – | ·
COc1ccccc1/C=C1\C(=O)NC(=S)N(c2ccccc2)C1=O | ? | – | – | · | –
O=C(NCc1ccccc1)c1cccc(Nc2nc3ccccc3n3nnnc23)c1 | · | – | · | – | ?
Cc1ccc(Cl)cc1NC(=O)Cn1c(=O)oc2cc(S(=O)(=O)N3CCCCCC3)ccc21 | · | – | · | – | ?
O=[N+]([O-])c1ccc2c(c1)Cc1cc(O)ccc1-2 | – | – | – | · | –
